Common to all, as to test: DAPPL (digital affinity profiling via proximity ligation, sequencing); 10 mM Tris-HCl pH 7.5, 50 mM NaCl, 1 mM DTT, 4% glycerol, room temperature, 30 min; GST-TFs on glutathione beads, 16-mer random dsDNA library, 0.1% formaldehyde crosslink after washing; high values mean tight binding
What all share (details): protein: recombinant; tags: N-terminal GST; dsDNA, one strand shown

The target in one experiment is T1, FLI1 (Homo sapiens, UniProt Q01543 1-452).
T1 sequence: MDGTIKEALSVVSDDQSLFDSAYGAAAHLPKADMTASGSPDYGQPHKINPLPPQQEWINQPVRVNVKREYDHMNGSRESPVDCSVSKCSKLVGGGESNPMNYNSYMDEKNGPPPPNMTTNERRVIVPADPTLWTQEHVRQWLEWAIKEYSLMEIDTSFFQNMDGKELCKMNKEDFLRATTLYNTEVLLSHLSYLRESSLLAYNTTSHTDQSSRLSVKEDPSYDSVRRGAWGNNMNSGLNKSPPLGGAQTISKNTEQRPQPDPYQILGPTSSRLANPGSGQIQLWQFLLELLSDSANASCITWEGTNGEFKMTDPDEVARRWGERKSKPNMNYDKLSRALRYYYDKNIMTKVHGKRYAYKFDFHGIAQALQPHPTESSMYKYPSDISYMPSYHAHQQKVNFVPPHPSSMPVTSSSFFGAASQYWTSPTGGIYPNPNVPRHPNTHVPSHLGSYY
In a few lines: (§1)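 The binding signal reported is, for every hexamer, its read frequency for a factor over its read frequency for the tag-only sample. Reads came from pools of yeast-expressed, GST-fused human transcription factors on glutathione beads, barcoded with DNA and mixed with that sample, which were incubated with 200 nmole of a random double-stranded 16-mer DNA library in Tris/NaCl/DTT/glycerol buffer at room temperature for 30 min. After washing, the pools were crosslinked with 0.1% formaldehyde, proximity-ligated with BsaI/T4 ligase for 1 h at 37 °C, PCR-amplified and sequenced on an Illumina NextSeq500.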

The target in a further experiment is T2, ELK1 (Homo sapiens, UniProt P19419 1-428).
T2 sequence: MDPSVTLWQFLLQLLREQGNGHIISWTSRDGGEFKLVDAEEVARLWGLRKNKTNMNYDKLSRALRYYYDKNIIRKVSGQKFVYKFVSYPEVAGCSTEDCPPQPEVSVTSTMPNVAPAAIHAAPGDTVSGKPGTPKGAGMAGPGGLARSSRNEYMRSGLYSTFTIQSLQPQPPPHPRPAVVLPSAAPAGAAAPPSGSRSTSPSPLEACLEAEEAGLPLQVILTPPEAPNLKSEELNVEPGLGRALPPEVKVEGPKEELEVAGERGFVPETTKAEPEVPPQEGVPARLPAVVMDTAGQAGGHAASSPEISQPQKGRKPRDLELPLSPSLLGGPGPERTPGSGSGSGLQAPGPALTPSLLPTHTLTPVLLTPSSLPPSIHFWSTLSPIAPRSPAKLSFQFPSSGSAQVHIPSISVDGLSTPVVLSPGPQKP
The gist of the method:
as §1

In a further experiment the target is T3, GABPA (Homo sapiens, UniProt Q06546 1-454).
T3 sequence: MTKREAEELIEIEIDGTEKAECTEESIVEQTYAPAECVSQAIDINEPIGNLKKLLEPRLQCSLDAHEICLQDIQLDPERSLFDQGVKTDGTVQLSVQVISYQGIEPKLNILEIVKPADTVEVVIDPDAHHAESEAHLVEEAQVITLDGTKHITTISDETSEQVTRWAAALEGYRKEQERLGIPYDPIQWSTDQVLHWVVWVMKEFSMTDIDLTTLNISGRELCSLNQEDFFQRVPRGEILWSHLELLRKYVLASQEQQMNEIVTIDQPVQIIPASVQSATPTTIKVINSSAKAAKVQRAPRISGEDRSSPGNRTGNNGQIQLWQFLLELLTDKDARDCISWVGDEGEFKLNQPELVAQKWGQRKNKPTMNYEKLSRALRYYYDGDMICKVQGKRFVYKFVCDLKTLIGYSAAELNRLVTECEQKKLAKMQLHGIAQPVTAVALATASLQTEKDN
In a few lines: as §1

Another experiment concerns the target T4, ERG (Homo sapiens, UniProt P11308 1-479).
T4 sequence: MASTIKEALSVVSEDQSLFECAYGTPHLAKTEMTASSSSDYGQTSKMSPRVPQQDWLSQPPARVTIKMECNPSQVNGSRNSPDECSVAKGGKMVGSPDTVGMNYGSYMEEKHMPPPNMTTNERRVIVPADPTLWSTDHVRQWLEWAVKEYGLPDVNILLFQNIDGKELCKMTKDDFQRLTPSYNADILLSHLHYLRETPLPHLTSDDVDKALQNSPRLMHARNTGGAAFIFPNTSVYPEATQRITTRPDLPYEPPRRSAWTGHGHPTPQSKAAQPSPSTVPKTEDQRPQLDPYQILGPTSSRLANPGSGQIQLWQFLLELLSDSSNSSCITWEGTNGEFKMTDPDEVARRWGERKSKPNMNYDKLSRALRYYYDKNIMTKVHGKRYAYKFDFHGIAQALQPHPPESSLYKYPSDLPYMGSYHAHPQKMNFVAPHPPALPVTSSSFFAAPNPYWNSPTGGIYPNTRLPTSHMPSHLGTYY
The gist of the method:
as §1

The next experiment deals with ELF1 (Homo sapiens, UniProt P32519 1-619). In a few lines:
as §1

A further experiment addresses T5, EHF (Homo sapiens, UniProt Q9NZC4 1-300).
T5 sequence: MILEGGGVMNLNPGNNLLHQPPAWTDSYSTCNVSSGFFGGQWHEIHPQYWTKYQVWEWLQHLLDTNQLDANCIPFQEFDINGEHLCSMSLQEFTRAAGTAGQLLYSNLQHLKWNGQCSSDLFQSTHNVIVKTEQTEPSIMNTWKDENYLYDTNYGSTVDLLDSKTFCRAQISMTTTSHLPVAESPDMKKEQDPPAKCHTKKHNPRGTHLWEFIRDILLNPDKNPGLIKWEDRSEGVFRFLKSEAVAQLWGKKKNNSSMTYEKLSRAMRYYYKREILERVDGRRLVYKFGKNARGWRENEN
The gist of the method:
as §1

The next experiment has as its target SPI1 (Homo sapiens, UniProt P17947 1-270). The gist of the method: as §1
Another experiment has as its target SPIB (Homo sapiens, UniProt Q01892 1-262). The gist of the method:
as §1

A further experiment has as its target T6, ELK3 (Homo sapiens, UniProt P41970 1-407).
T6 sequence: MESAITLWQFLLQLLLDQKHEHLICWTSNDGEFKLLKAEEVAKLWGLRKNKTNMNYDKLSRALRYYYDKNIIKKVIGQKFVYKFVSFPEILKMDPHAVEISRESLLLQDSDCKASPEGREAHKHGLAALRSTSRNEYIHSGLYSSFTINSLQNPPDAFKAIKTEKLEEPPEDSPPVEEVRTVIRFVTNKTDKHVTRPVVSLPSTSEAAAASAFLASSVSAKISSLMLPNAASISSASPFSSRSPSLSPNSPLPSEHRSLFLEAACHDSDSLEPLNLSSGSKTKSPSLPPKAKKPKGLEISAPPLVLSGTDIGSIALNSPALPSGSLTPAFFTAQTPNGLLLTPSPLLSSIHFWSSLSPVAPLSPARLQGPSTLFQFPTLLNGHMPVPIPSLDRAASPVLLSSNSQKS
The gist of the method: as §1

Another experiment deals with T7, FEV (Homo sapiens, UniProt Q99581 1-238).
T7 sequence: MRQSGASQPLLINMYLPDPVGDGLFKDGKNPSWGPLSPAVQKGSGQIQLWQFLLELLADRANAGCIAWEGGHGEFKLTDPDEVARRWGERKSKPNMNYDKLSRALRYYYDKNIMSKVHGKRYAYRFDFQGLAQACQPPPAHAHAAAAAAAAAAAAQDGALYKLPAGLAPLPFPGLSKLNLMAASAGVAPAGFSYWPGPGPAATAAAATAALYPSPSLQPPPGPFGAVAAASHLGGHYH
The gist of the method: as §1

The target in a further experiment is ETV5 (Homo sapiens, UniProt P41161 1-510). The gist of the method: as §1
ETV5, sequence (P41161 whole entry): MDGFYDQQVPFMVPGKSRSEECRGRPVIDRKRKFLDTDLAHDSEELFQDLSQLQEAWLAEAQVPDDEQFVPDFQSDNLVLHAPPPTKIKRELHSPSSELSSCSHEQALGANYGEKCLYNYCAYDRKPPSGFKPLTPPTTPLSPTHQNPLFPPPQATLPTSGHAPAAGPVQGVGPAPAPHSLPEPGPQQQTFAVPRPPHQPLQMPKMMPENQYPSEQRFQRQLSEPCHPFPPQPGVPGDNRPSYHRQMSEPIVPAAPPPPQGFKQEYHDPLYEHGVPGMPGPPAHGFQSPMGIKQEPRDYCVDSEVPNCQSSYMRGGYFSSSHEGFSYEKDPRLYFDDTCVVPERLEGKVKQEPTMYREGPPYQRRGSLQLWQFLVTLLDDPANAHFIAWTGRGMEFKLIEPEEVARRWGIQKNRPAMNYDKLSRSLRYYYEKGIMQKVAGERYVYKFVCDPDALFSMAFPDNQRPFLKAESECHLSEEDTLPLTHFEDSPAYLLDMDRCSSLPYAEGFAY
A further experiment addresses T8, SPIC (Homo sapiens, UniProt Q8N5J4 1-248).
T8 sequence: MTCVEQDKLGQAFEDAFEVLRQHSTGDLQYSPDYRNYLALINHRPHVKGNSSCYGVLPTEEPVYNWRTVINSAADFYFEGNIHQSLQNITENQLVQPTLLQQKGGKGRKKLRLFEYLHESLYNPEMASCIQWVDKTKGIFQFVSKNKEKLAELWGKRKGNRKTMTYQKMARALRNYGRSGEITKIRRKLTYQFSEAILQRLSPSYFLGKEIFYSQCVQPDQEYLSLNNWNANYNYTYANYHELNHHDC
In a few lines:
as §1

Another experiment concerns the target ELF4 (Homo sapiens, UniProt Q99607 1-663). In a few lines: as §1
The target in another experiment is T9, ELK4 (Homo sapiens, UniProt P28324-2 1-405).
T9 sequence: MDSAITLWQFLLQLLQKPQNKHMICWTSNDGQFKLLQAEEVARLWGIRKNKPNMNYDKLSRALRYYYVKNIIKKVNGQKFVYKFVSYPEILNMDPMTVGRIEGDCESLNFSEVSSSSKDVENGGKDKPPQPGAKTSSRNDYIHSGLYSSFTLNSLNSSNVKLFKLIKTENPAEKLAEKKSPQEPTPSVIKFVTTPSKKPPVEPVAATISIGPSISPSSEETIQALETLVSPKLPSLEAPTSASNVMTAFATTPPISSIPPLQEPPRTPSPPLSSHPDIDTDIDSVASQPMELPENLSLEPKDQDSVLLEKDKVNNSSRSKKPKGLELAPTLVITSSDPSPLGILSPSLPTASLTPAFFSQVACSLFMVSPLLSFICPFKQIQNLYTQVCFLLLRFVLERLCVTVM
In a few lines: as §1

Another experiment deals with T10, ETV2 (Homo sapiens, UniProt O00321 1-342).
T10 sequence: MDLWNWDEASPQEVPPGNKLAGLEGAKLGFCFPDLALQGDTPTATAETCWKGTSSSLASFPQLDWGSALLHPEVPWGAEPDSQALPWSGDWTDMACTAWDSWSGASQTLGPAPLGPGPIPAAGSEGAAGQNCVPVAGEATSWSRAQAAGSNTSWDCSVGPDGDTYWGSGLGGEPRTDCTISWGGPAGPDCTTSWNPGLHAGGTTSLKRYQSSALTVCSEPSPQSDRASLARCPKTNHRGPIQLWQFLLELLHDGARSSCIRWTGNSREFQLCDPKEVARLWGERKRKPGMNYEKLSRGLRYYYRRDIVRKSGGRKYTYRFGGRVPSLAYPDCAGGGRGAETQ
In a few lines:
as §1

The next experiment deals with T11, ELF3 (Homo sapiens, UniProt P78545 1-371).
T11 sequence: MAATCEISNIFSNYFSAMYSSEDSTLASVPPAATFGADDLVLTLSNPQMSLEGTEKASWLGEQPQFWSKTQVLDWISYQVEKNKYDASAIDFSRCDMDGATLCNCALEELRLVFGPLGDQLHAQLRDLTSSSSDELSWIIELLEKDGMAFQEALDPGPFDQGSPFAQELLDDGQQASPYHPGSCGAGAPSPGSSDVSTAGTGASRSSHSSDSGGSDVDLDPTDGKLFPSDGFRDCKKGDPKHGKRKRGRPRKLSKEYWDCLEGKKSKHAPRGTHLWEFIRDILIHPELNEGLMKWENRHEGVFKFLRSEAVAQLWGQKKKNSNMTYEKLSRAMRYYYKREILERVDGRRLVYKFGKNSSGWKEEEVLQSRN
The gist of the method:
as §1

The next experiment deals with ETV1 (Homo sapiens, UniProt P50549 1-477). The gist of the method: as §1
ETV1, sequence (P50549 whole entry): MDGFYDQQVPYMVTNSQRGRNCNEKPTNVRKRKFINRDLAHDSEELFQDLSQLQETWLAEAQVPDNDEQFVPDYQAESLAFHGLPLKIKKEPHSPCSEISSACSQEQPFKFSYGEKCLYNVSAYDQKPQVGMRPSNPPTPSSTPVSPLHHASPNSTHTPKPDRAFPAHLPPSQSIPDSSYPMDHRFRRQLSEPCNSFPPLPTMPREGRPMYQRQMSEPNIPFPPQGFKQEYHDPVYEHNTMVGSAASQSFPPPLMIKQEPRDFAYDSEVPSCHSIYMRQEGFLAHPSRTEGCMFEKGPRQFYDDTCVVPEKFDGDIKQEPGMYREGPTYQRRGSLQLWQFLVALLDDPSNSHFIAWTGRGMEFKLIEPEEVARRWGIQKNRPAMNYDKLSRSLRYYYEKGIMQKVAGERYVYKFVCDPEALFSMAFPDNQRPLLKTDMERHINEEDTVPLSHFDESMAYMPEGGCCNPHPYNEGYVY
The target of another experiment is CRX (Homo sapiens, UniProt O43186 1-299). The gist of the method: as §1
CRX, sequence (O43186 whole entry): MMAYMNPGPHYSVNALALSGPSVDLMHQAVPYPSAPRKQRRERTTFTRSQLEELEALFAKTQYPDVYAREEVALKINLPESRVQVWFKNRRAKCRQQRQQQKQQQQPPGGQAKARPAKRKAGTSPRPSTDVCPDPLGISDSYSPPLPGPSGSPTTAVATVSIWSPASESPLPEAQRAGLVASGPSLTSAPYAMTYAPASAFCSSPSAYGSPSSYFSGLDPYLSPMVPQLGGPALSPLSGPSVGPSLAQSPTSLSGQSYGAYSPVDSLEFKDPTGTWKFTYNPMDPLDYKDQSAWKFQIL

ELF4, sequence (Q99607 whole entry): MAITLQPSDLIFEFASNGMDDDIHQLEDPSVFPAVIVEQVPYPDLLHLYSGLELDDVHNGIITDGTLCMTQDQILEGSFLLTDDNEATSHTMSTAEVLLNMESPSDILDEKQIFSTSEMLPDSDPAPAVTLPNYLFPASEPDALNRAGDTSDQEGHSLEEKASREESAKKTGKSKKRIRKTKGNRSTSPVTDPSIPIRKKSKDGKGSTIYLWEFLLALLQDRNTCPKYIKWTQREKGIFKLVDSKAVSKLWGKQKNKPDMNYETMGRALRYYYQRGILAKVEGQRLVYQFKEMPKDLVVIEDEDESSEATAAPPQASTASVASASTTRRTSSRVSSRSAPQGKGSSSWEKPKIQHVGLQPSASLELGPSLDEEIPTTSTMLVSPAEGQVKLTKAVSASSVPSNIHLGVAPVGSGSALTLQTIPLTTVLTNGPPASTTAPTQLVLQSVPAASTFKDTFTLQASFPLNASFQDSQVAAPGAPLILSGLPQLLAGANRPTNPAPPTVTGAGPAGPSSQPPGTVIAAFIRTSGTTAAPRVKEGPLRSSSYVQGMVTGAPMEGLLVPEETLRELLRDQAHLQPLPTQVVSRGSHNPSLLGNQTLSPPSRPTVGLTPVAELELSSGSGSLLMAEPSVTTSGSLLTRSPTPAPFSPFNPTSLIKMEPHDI
ELF1, sequence (P32519 whole entry): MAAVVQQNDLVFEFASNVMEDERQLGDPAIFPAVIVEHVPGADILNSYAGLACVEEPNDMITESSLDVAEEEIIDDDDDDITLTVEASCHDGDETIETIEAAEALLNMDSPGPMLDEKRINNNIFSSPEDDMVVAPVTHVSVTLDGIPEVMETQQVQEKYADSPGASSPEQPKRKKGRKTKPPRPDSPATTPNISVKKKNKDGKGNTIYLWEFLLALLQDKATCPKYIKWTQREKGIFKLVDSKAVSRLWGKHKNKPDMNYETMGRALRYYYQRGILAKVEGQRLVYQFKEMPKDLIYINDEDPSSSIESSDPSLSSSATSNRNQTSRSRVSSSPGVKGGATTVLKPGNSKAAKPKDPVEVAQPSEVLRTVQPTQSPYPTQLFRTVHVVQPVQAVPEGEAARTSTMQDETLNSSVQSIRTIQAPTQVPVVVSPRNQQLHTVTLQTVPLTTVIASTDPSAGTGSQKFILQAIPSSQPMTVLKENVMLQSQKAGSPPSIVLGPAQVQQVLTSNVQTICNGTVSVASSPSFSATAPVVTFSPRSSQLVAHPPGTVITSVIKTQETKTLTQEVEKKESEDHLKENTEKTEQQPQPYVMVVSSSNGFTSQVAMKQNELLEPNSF
SPIB, sequence (Q01892 whole entry): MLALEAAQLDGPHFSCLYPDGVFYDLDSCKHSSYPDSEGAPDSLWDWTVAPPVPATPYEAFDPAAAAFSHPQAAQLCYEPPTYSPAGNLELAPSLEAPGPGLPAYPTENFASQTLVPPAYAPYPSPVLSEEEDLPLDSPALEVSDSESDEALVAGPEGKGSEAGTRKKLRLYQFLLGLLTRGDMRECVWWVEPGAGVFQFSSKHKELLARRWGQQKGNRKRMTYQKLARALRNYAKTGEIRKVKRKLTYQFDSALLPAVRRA

Turning to TGCGAC, the binding signal with FLI1 was 1.2 fold enrichment (6-mer frequency, TF over GST control); with ELK1, 1.25 fold enrichment (6-mer frequency, TF over GST control); with GABPA, 1.21 fold enrichment (6-mer frequency, TF over GST control); with ERG it was 1.26 fold enrichment (6-mer frequency, TF over GST control); in the experiment with ELF1 it was 1.22 fold enrichment (6-mer frequency, TF over GST control); in the experiment with EHF it was 1.13 fold enrichment (6-mer frequency, TF over GST control). Besides, the binding signal with SPI1 is 1.24 fold enrichment (6-mer frequency, TF over GST control); with SPIB, 1.27 fold enrichment (6-mer frequency, TF over GST control); with ELK3, 1.16 fold enrichment (6-mer frequency, TF over GST control); with FEV it was 1.24 fold enrichment (6-mer frequency, TF over GST control); with ETV5, 1.24 fold enrichment (6-mer frequency, TF over GST control); in the experiment with SPIC, 1.3 fold enrichment (6-mer frequency, TF over GST control). For the same sequence, the binding signal is 1.27 fold enrichment (6-mer frequency, TF over GST control) with ELF4; 1.25 fold enrichment (6-mer frequency, TF over GST control) with ELK4; 1.33 fold enrichment (6-mer frequency, TF over GST control) with ETV2; 1.32 fold enrichment (6-mer frequency, TF over GST control) with ELF3; 1.18 fold enrichment (6-mer frequency, TF over GST control) in the experiment with ETV1.

Consider GGTGTT, for which the binding signal with FLI1 was 1.07 fold enrichment (6-mer frequency, TF over GST control); with ELK1, 1.13 fold enrichment (6-mer frequency, TF over GST control); in the experiment with GABPA, 1.11 fold enrichment (6-mer frequency, TF over GST control); with ERG it was 1.08 fold enrichment (6-mer frequency, TF over GST control); with ELF1, 1.09 fold enrichment (6-mer frequency, TF over GST control); in the experiment with EHF, 1.04 fold enrichment (6-mer frequency, TF over GST control). Moreover, the binding signal with SPIB was 1.02 fold enrichment (6-mer frequency, TF over GST control); in the experiment with FEV, 1 fold enrichment (6-mer frequency, TF over GST control); with ETV5, 1.09 fold enrichment (6-mer frequency, TF over GST control); in the experiment with SPIC, 1.09 fold enrichment (6-mer frequency, TF over GST control); in the experiment with ELF4 it was 1.09 fold enrichment (6-mer frequency, TF over GST control); with ELK4 it was 1.13 fold enrichment (6-mer frequency, TF over GST control). In addition, the binding signal is 1.13 fold enrichment (6-mer frequency, TF over GST control) with ETV2; 1.03 fold enrichment (6-mer frequency, TF over GST control) with ELF3; 1.01 fold enrichment (6-mer frequency, TF over GST control) with CRX; 1.04 fold enrichment (6-mer frequency, TF over GST control) with ETV1.

The values are drawn from PMC7862700, “An all-to-all approach to the identification of sequence-specific readers for epigenetic DNA modifications on cytosine”.
